The results in this text go back to PubChem BioAssay.

Molecules are shown by their SMILES. Activity calls are given as the source filed them. No rule for the calls is given here.

In this experiment the target is Pantothenate synthetase (Mycobacterium tuberculosis (strain ATCC 25618 / H37Rv)) (UniProt P9WIL5). The experiment can be described thus: Coupled enzyme confirmation of inhibitors against recombinant Mtb PanC (AID 375).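 Also: 0% = full reaction with vehicle and 100% = no enzyme background.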 As to conditions: coupled enzyme assay; at 10 µM, active compounds read high.
Pantothenate synthetase (Mycobacterium tuberculosis (strain ATCC 25618 / H37Rv)), sequence (P9WIL5 whole entry, looked up): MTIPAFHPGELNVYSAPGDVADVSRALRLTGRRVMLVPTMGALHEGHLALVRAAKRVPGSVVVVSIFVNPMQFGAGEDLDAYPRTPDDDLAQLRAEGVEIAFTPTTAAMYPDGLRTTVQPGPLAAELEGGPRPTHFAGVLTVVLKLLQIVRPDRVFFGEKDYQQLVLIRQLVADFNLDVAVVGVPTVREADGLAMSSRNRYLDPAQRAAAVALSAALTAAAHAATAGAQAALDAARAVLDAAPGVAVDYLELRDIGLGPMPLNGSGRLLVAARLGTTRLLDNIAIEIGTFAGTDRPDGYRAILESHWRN
Turning to `COCCCNS(=O)(=O)c1ccc2c(c1)CCN2C(C)=O`, the inhibition was 0% (inactive). The result for `COC(=O)C1=C(C)NC(C)=C(C(=O)OC)C1c1ccccc1[N+](=O)[O-]` reads 0% (inactive); that for `CC(C)CNC(=O)c1ccccc1NC(=O)CN(c1ccc2c(c1)OCCO2)S(C)(=O)=O`, 0% (inactive); that for `CCOC(=O)/C=C(\C)Sc1cc(=O)oc2ccccc12`, 6% (inactive). The result for `CCCCOC(=O)C1=C(C)Nc2ncnn2C1c1cccc(OC)c1OC` (stereo not drawn) reads 8% (inactive); that for `C=CCOC(=O)C(C#N)c1nc2ccccc2nc1N1CCN(Cc2ccccc2)CC1` (stereo not drawn), 2% (inactive). Regarding `COc1cc(C(=O)Nc2cc(Cl)ccc2C)c(-n2cnnn2)cc1OC`, the inhibition was 9% (inactive). Turning to `Cn1c(=O)c2c(ncn2CC(=O)OCC(=O)NC2CCCc3ccccc32)n(C)c1=O` (stereo not drawn), the inhibition was 3% (inactive). On to `CCn1nc(NC(=O)c2cccnc2)c2cc3ccccc3nc21`, for which the inhibition was 0% (inactive). The result for `CC1CN(C(=O)CSc2nnc(-c3ccc(Cl)cc3)n2C)CC(C)O1` (stereo not drawn) reads 0% (inactive); that for `C=CCc1cccc2cc(C(=O)NCc3cccnc3)c(=O)oc12`, 1% (inactive); that for `Cc1ccc(OCc2nnc(SCC(=O)Nc3ccc4c(c3)OCO4)n2C)cc1`, 0% (inactive). Consider `Cc1cc(-n2c(C)cc(C(=O)CSc3nnnn3-c3ccc(Cl)cc3)c2C)no1`, for which the inhibition was 7% (inactive). In the case of `CC12C(=O)N(CCC(=O)O)C(=O)C1C1C=CC2C1` (stereo not drawn), the inhibition was 0% (inactive). For the molecule `CCOC(=O)c1sc(NC(=O)CSc2nc3c(cc2C#N)CCC3)c(C#N)c1C`, the inhibition was 10% (inactive). With `O=C(CN(C1CCCCC1)S(=O)(=O)c1ccccc1)NCc1cccnc1`, the inhibition is 0% (inactive).

Turning to `CCOc1nc(-c2ccccc2)ccc1-c1noc(-c2cccnc2)n1`, the inhibition is 0% (inactive). The result for `CCOC(=O)C1=C(N)OC2=C(C(=O)CC(C)(C)C2)C1c1ccco1` (stereo not drawn) reads 5% (inactive).

Turning to `CCCC1(C(=O)OC)NC(c2cc(OC)c(OC)c(OC)c2)C2C(=O)N(CC)C(=O)C21` (stereo not drawn), the inhibition was 0% (inactive).

Take `O=C(c1ccc(F)cc1)C1CCN(CCn2c(=O)[nH]c3ccccc3c2=O)CC1`: the inhibition is 0% (inactive). For `O=C(CCC(=O)N(c1cccc(F)c1)C(C(=O)NC1CCCC1)c1ccncc1)Nc1cccnc1` (stereo not drawn), the inhibition was 0% (inactive).

Regarding `COc1ccc(CC(=O)NCc2cccs2)cc1`, the inhibition was 3% (inactive). The result for `COC(=O)N1CC(c2ccccc2)CC1=O` (stereo not drawn) reads 4% (inactive).

In general, inhibition refers to the drop in the measured response relative to a control, in per cent.
